This passage reports inhibition results from PubChem BioAssay AID488899 (Broad Institute, 2010).

About 2,800 (0.85%) of roughly 330,000 compounds were called active. Only a selection was taken, and actives are over-represented in it overall. Unmarked numbers belong to inactive results.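 Rule for the calls: active = mean inhibition across replicates of 60% or more, whatever share of single replicates reaches that level; inconclusive = some that reach 60%, reason not given; inactive = mean inhibition across replicates below 60%.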

A short description of the test: MITF transcriptional activity suppression – cell-based, SK-MEL-5, single point, luciferase, primary screen (AID 488899). To be noted: SK-MEL-5 TRPM1 promoter luciferase, 24 h; at 12.5 µM; stronger effect = higher value.
As to `Cn1c2ccccc2c2c(C(=O)N3CCN(c4ccc(F)cc4)CC3)cn(C3CCCC3)c(=O)c21`, the inhibition is -8.48%.

Take `CN(CC(=O)Nc1ccc(F)c(F)c1F)C(=O)Cn1cnc2c1c(=O)n(C)c(=O)n2C`: the inhibition is -2.69%.

As for `COc1cc(CC(=O)Nc2nc(-c3ccc(F)c(F)c3)cs2)cc(OC)c1OC`, the inhibition was 0.159%.

`Cc1cc(NC(=O)C(C)SCC(=O)Nc2cccc(S(=O)(=O)N3CCCCCC3)c2)no1` (centres undefined): the inhibition is 18.1%.

`CCOC(=O)c1c(C)[nH]c(C(=O)NCCN2CCOCC2)c1C`: the inhibition is 8.7%.

Consider `COc1cc(CCC(=O)N2CCN(c3ccccc3Cl)CC2)cc(OC)c1OC`, for which the inhibition was 7.49%.

Regarding `Cc1ccc(C(=O)Nc2ccc(NC(=O)c3cccs3)cc2)c(C)c1`, the inhibition was -4.59%.

As for `COc1ccc(NC(=O)COC(=O)c2ccncc2)c(OC)c1`, the inhibition was -6.34%.

As to `CCC1SC(CC)C(=O)N(CC(=O)NC2CCCCC2)C1=O` (centres undefined), the inhibition was 13.1%.

Consider `c1ccc2cc3c(NCCN4CCOCC4)ccnc3cc2c1`, for which the inhibition was 80.4% (active).

Take `Cc1ccc(/C=C2/SC(=S)N(CCC(=O)NCCCN3CCOCC3)C2=O)cc1`: the inhibition was -20.1%.

`CCCCNC(=O)C(C)N(CCN(C)C)C(=O)CCCCCN1C(=O)NC(c2ccc(Cl)cc2)C(C(=O)OCc2ccccc2)=C1C` (centres undefined): the inhibition was 94.5% (active).

Turning to `CC[C@]1(O)CC2CN(CCc3c([nH]c4ccccc34)[C@@](C(=O)OC)(c3cc4c(cc3OC)N(C=O)[C@H]3[C@@](O)(C(=O)OC)[C@H](OC(C)=O)[C@]5(CC)C=CCN6CC[C@]43[C@@H]65)C2)C1` (some centres undefined), the inhibition is 45.8%.

As for `CC(C)Nc1nnc(SC(C)C(=O)N(C)C2CCCCC2)s1` (centres undefined), the inhibition is 3.93%.

`CCOc1ccc(C(=O)CCC(=O)Nc2ccncc2)cc1`: the inhibition was 8.37%.

For `CCc1nc(Nc2ccc(NC(C)=O)cc2)c2oc3ccccc3c2n1`, the inhibition was 5.96%.

For the molecule `O=C1C(Cl)=C(Oc2ccccc2)C(=O)c2ccccc21`, the inhibition is 89.7% (active).

In the case of `COc1ccc2nc(N3CCN(C(=O)c4ccc([N+](=O)[O-])o4)CC3)sc2c1`, the inhibition is 67.3% (active).

As to `C/C(=N\NC(=O)c1ccccc1F)c1ccccn1`, the inhibition was 62.2% (active).

In the case of `Cc1ccc(-c2csc(NC3OC(=O)c4ccccc43)n2)cc1` (centres undefined), the inhibition is 31.3%.

On to `Cc1cccc(-n2ncc(C#N)c2-n2cccc2)c1`, for which the inhibition was 3.18%.

On to `COc1ccc(CNC(=O)CN2C(=O)c3ccccc3S2(=O)=O)cc1`, for which the inhibition was 13.6%.

With `CC(NC(=O)c1ccccc1)C(=O)Nc1ccccc1` (centres undefined), the inhibition was -6.34%.

Consider `Cc1c(N=Nc2ccc(N(C)C)cc2)c(=O)n(-c2ccccc2)n1C`, for which the inhibition is -25.6%.

Turning to `COc1ccc(N2C(=O)C(CC(=O)Nc3ccccc3)N(Cc3ccc(OC)c(OC)c3)C2=O)cc1` (centres undefined), the inhibition is -7.22%.

As for `O=C(O)c1ccc(Cn2cnc3c(=S)nc[nH]c32)cc1`, the inhibition is -0.814%.

Turning to `Cc1ccc(CN2CCN(c3ncccn3)CC2)c(C)c1`, the inhibition was 4.53%.

For `Cc1ccc(S(=O)(=O)CC(=O)Nc2nnc(C)s2)cc1`, the inhibition was 7.41%.

With `O=[N+]([O-])c1cccc(C=NN=Cc2ccccc2O)c1`, the inhibition is -42.5%.

On to `O=C1[C@@H](c2ccccc2)[C@@H](c2ccccc2)N1c1cccnc1`, for which the inhibition was -10.4%.

On to `COc1ccc(CCNc2cc(N3CCN(C(=O)c4ccccc4OC)CC3)ccc2[N+](=O)[O-])cc1OC`, for which the inhibition was 77.2% (active).

`COc1ccc(Cc2n[nH]c(=S)n2NC(=O)Nc2ccc(C)cc2)cc1`: the inhibition was -46.7%.

Consider `COc1ccc(C(=O)CCC(=O)Nc2ccc(Cl)cc2)cc1`, for which the inhibition was -4.44%.

On to `COc1cc2c(cc1OC)C(Nc1ccc(S(N)(=O)=O)cc1)=NC(C)(C)C2`, for which the inhibition was 12.1%.

`O=C(N/N=C/c1ccccn1)C12CC3CC(CC(C3)C1)C2`: the inhibition is 0.297%.

As to `COc1ccc(S(=O)(=O)N2CCOCC2)cc1NC(=O)c1ccc(OCC(C)C)c(OC)c1`, the inhibition is -3.59%.

For `CC[C@]1(O)C[C@@H]2CN(CCc3c([nH]c4ccccc34)[C@@](C(=O)OC)(c3cc4c(cc3OC)N(C)[C@H]3[C@@](O)(C(=O)OC)[C@H](OC(C)=O)[C@]5(CC)C=CCN6CC[C@]43[C@@H]65)C2)C1`, the inhibition is 62.2% (active).

In the case of `Cn1c(=S)sc2ccc3ccccc3c21`, the inhibition was 0.517%.

Turning to `CC1CCCCC1NC(=O)COC(=O)Cc1ccc(Cl)cc1` (centres undefined), the inhibition is 6.02%.

Regarding `COc1ccc(C2NC(=O)C(=O)/C2=C(\O)c2ccc(Cl)cc2)cc1OC` (centres undefined), the inhibition was -6.72%.

In the case of `Cc1ccc2nc(Nc3ccccc3O)nc(-c3ccccc3)c2c1`, the inhibition was -6.93%.

For `Nc1ccc(-n2nncc2-c2ccco2)cc1`, the inhibition is -11.2%.

As for `CCOC(=O)CCC(NC(=O)c1ccc(CNc2nc3cc(C(F)(F)F)ccc3nc2C(=O)OCC)cc1)C(=O)OCC` (centres undefined), the inhibition was 3.92%.

On to `Cc1cc(C)nc(S/C=C/C(=O)c2ccccc2)n1`, for which the inhibition was 80.6% (active).

For the molecule `CSc1ncc(Sc2ccccc2)c(C(=O)O)n1`, the inhibition is 5.79%.

For the molecule `Cc1cccc(NC(=O)c2nc[nH]c2C(=O)NCC(=O)OCc2ccccc2)c1`, the inhibition is -4.1%.

Regarding `COc1cc(C)cc(CN2CCC(Cc3ccccc3)CC2)c1O`, the inhibition is 2.68%.

Regarding `COc1cc2c(cc1OC)CN(C(=O)c1cc(S(=O)(=O)N3CCCCC3)ccc1Cl)CC2`, the inhibition was 10.9%.

On to `COc1ccc(C(=O)N[C@H](C(=O)NCc2ccccc2)C(C)C)cc1`, for which the inhibition is 9.58%.

For the molecule `Cc1cc(C)nc(SCc2ccccc2C#N)n1`, the inhibition was 4.69%.

Consider `COC(=O)Cn1nc(-c2ccccc2)c2cc(Cl)ccc21`, for which the inhibition is -4.99%.

`CCN(CC)S(=O)(=O)c1ccc(N2CCCC2)c(NC(=O)c2ccc([N+](=O)[O-])o2)c1`: the inhibition is 88.5% (active).

As for `Cc1oc2c(C)c3oc(=O)c(CC(=O)N[C@@H](CC(C)C)C(=O)N[C@@H](Cc4ccccc4)C(=O)O)c(C)c3cc2c1C`, the inhibition is 9.54%.

As to `CC(C)(C)c1ccc(Oc2ccc(N)cc2)cc1`, the inhibition was 91.7% (active).

As for `COc1ccc(CC(=O)NC2CCSc3ccccc32)cc1OC` (centres undefined), the inhibition is 3.11%.

`CC1C(=O)N(Cc2ccccc2)c2ccccc2N1C(=O)c1ccccc1` (centres undefined): the inhibition is 8.87%.

Turning to `O=c1[nH]c2cccnc2n(CCNc2ncc(C(F)(F)F)cc2Cl)c1=O`, the inhibition was -3.01%.

Take `COc1ccccc1-n1nnnc1S(=O)(=O)Cc1ccc(Cl)cc1`: the inhibition was 73.6% (active).

As to `COc1cccc2sc(N(CCCN(C)C)C(=O)C(c3ccccc3)c3ccccc3)nc12`, the inhibition is 71.9% (active).

One may read the inhibition as the relative decrease from the control value, in per cent.
